For 35 compounds, outcome and Potency results are on record in PubChem BioAssay (Tox21).

The structures appear in SMILES notation. Values joined by “and” are separate entries in the source; they are usually repeats but may differ in a detail not shown here. Identical values can stand only once. Results filed as inconclusive are left out. Some compounds were tested as several samples or in several runs, with calls that do not always agree. Active and inactive are the calls of the source. Unless noted, calls come from the whole dose curve; as a rule, active = well fitted curve in the direction sought with a large enough effect in the repeat runs; inconclusive = weak or mixed curves; inactive = no such curve, though single readings can be large; an effect the other way counts as inactive or inconclusive.

A short description of assay [1]: qHTS assay to identify small molecule antagonists of the glucocorticoid receptor (GR) signaling pathway - cell viability counter screen (AID 720693). Note: nearly all actives have a fitted effect of over 55% in size. To be noted: GR-bla HeLa viability, CellTiter-Glo luminescence, 18 h, with 5 nM dexamethasone present; series mostly up to 58.5 µM. A general note: Quantitative high-throughput screening tests each substance at several concentrations.

The nature of assay [2]: qHTS assay for identifying genotoxic compounds that show differential cytotoxicity against isogenic chicken DT40 cell lines with known DNA damage response pathways - wild type cell line (AID 743012). Note: nearly all actives have a fitted effect of over 60% in size. Note: potency is the fitted concentration of half-maximal effect. The following applies: DT40 wild type chicken cells viability, CellTiter-Glo, 40 h; series mostly up to 68.4 µM. Summed up: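 Quantitative HTS on parental DT40 cells: 40 h compound treatment at 37 C/5% CO2, with viability then determined by CellTiter-Glo luminescence. Values serve as the DNA repair-proficient reference for differential cytotoxicity.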

Assay [3] in a line: qHTS assay for identifying genotoxic compounds that show differential cytotoxicity against isogenic chicken DT40 cell lines with known DNA damage response pathways - Rev3 mutant cell line (AID 743014). Note: nearly all actives have a fitted effect of over 55% in size. Note: potency is the fitted concentration of half-maximal effect. To be noted: chicken DT40 Rev3-/- viability, CellTiter-Glo, 40 h; series mostly up to 68.4 µM.
The nature of assay [4]: qHTS assay to identify small molecule antagonists of the androgen receptor (AR) signaling pathway - cell viability counter screen (AID 743033; note: nearly all actives have a fitted effect of over 45% in size). The following applies: AR-bla HEK293 viability, CellTiter-Glo luminescence, 16 h; series mostly up to 58.5 µM.
A short description of assay [5]: qHTS assay to identify small molecule antagonists of the androgen receptor (AR) signaling pathway using the MDA cell line - cell viability counter screen (AID 743041; note: nearly all actives have a fitted effect of over 45% in size). The following applies: MDA-kb2 viability, CellTiter-Fluor, 16 h, cells co-treated with R1881 androgen agonist; series mostly up to 70.3 µM. Summed up: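 MDA-kb2 AR-luc human breast carcinoma cells (MMTV-luciferase, AR/GR responsive) were treated with compounds plus R1881 agonist for 16 h at 37 °C. Viability was read as CellTiter-Fluor fluorescence in the same wells as the reporter assay.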

Assay [6] in a line: qHTS assay for identifying genotoxic compounds that show differential cytotoxicity against isogenic chicken DT40 cell lines with known DNA damage response pathways - Rad54/Ku70 mutant cell line (AID 743015). Note: nearly all actives have a fitted effect of over 60% in size. Note: potency is the fitted concentration of half-maximal effect. The following applies: DT40 Rad54/Ku70 mutant viability, CellTiter-Glo, 40 h; series mostly up to 66.8 µM.
In assay [7] the target is Androgen receptor (Homo sapiens) (UniProt P10275). Put plainly: qHTS assay to identify small molecule antagonists of the androgen receptor (AR) signaling pathway (AID 743035; active = well fitted inhibition curve with a large enough effect in the signal ratio in the repeat runs, not every such curve was filed as active; the % refers to the signal ratio). To be noted: HEK293 AR-UAS-bla, R1881-stimulated, beta-lactamase FRET, 16 h; series mostly up to 58.5 µM. Put shortly:
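Cell line: GeneBLAzer AR-UAS-bla GripTite (HEK293). Stimulus: R1881 added after compound. Exposure: 16 h, 37C, 5% CO2. Readout: LiveBLAzer B/G FRET fluorescence after 2 h at room temperature.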

The target is the same in assay [8]. As to the kind of experiment: qHTS assay to identify small molecule agonists of the androgen receptor (AR) signaling pathway (AID 743036; active = well fitted activation curve with a large enough effect in the signal ratio in the repeat runs, with a control signal flat, not every such curve was filed as active; the % refers to the signal ratio). To be noted: HEK293 AR-UAS-bla GripTite, beta-lactamase FRET ratio, 16 h; series mostly up to 62.4 µM. Put shortly: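 Beta-lactamase under UAS control, stably integrated in HEK293 GripTite cells, reports receptor activation. After 16 h compound treatment, cells received FRET substrate for 2 h at room temperature before fluorescence reading.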

Assay [9] has the same target. As to the kind of experiment: qHTS assay to identify small molecule agonists of the androgen receptor (AR) signaling pathway using the MDA cell line (AID 743040; note: nearly all actives have a fitted effect of over 20% in size). The following applies: MDA-kb2 AR-luc cells, MMTV luciferase, 16 h, stronger effect = higher value; series mostly up to 70.3 µM. Summed up: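 MDA-kb2 breast carcinoma cells stably carrying an MMTV-driven luciferase reporter (AR- and GR-responsive) were seeded and held 5 h at 37C, 0% CO2, then exposed to compounds in DMSO for 16 h. Luminescence was read 30 min after ONE-Glo addition.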

Assay [10] has the same target. As to the kind of experiment: qHTS assay to identify small molecule antagonists of the androgen receptor (AR) signaling pathway using the MDA cell line (AID 743042; note: nearly all actives have a fitted effect of over 55% in size). To be noted: MDA-kb2 AR-luc, MMTV luciferase, R1881 antagonist, 16 h; series mostly up to 70.3 µM. Put shortly: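 MDA-kb2 cells (human breast carcinoma, stably carrying an MMTV-luciferase reporter responsive to AR and GR) were plated at 3,000 cells/well and preincubated 5 hr at 37C, then given compound plus R1881 agonist for 16 h. ONE-Glo luminescence was read.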

Androgen receptor (Homo sapiens), sequence (P10275 whole entry, looked up): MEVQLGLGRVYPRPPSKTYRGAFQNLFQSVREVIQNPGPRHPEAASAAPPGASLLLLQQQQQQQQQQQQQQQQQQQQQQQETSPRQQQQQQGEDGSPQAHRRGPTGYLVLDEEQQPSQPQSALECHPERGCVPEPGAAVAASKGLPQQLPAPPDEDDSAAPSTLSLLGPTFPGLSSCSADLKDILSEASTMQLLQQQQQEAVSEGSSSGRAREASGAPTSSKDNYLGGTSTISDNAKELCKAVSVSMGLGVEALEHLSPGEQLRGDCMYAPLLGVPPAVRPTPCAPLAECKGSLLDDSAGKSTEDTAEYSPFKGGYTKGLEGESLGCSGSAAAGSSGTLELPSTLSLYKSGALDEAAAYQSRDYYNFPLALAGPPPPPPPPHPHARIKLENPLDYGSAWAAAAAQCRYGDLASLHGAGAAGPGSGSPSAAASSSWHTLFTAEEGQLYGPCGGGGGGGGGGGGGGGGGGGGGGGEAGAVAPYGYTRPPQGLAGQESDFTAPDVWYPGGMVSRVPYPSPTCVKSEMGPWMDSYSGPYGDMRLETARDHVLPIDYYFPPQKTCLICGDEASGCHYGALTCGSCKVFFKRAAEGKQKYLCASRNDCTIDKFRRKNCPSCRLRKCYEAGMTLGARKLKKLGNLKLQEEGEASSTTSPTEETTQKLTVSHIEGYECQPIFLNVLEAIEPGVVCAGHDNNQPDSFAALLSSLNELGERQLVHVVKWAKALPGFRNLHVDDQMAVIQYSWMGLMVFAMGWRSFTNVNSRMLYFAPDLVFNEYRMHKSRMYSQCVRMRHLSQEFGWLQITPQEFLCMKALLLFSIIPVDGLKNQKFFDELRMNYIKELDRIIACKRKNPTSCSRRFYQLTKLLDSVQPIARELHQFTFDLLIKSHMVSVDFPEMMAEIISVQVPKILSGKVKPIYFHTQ

As to `CC(C)=C[C@@H]1[C@@H](C(=O)OCc2coc(Cc3ccccc3)c2)C1(C)C`, the compound was classed as inactive in assay [1], in assay [4] and in assay [5]. The Potency result was “inactive and 27.3 µM (active)” in assay [2]; “inactive and 34.4 µM (active)” in assay [3].
Regarding `CN(C)CCO`, the outcome in [1] and in assay [5] was inactive. Besides, the Potency result in assay [2], in [3] and in assay [6] was “inactive” in each case.
Regarding `COC(=O)NC(=S)Nc1ccccc1NC(=S)NC(=O)OC`, the compound was classed as inactive in [1], in [4] and in [5]. In addition, the Potency in assay [2] and in [3] was 61.1 µM (active) each time.
In the case of `Nc1ccccc1C(=O)O`, the compound was classed as inactive in assay [1], in [4] and in assay [5]. Moreover, the Potency result in [2], in assay [3] and in assay [6] was “inactive” each time.
`O=S(=O)(c1ccc(O)cc1)c1ccc(O)cc1`: the compound was called inactive in assay [1] and in assay [5]. Moreover, the Potency entry in assay [2], in assay [3] and in assay [6] was “inactive” each time.
Regarding `C#CC(C)(C)NC(=O)c1cc(Cl)cc(Cl)c1`, the compound was called inactive in [1], in assay [4] and in [5]. For the same compound, the Potency in assay [3] was 68.6 µM (active). The Potency result in [6] was “inactive”.
Consider `CCCCN(CCCC)SN(C)C(=O)Oc1cccc2c1OC(C)(C)C2`, for which the compound was classed as inactive in assay [1] and in assay [5]. The Potency in [2] is 30.6 µM (active); in assay [3], 48.6 µM (active); in assay [6], 30.6 µM (active).
Consider `CCCCN(CC)C(=O)SCCC`, for which the call in assay [1], in assay [8], in assay [9], in assay [5] and in [10] was inactive. In addition, the Potency result in assay [2], in assay [3], in assay [6] and in assay [7] was “inactive” throughout.
As for `CC(C)C#N`, the call in assay [1] and in assay [5] was inactive. Also, the Potency result in [2], in assay [3] and in assay [6] was “inactive” throughout.
As to `c1cc2c3c(cccc3c1)CC2`, the call in [1], in [4], in [8], in assay [9], in assay [5] and in [10] was inactive. Also, the Potency entry in [3] and in assay [7] was “inactive” throughout. The Potency result in assay [6] is “inactive and 61.1 µM (active)”.
In the case of `CCOP(OCC)OCC`, the outcome in [1] and in assay [5] was inactive. Further, the Potency result in [2], in [3] and in [6] was “inactive” each time.
Turning to `Cc1cc(Cl)ccc1O`, the compound was classed as inactive in assay [1], in assay [4] and in [5]. Besides, the Potency entry in assay [2], in assay [3] and in assay [6] was “inactive” in each case.
With `CC(=O)C=C(C)C`, the outcome in assay [1] and in assay [5] was inactive. Besides, the Potency result in assay [2], in assay [3] and in assay [6] was “inactive” each time.
On to `CCCCCCCCCCCC#N`, for which the result in assay [1] and in assay [5] was inactive. Moreover, the Potency result in [2], in assay [3] and in assay [6] was “inactive” in each case.
In the case of `CCCN(CCC)N=O`, the compound was classed as inactive in [1] and in assay [5]. The Potency entry in assay [2], in assay [3] and in assay [6] was “inactive” each time.
With `Cc1ccc(N)cc1Cl`, the outcome in [1] and in assay [5] was inactive. The Potency entry in assay [2], in assay [3] and in [6] was “inactive” each time.
Turning to `Cc1ccc(N)cc1N`, the compound was classed as inactive in [1], in assay [4] and in [5]. In [6], the Potency is 17.2 µM (active).
Consider `O=C1CCCN1`, for which the compound was called inactive in assay [1] and in [5]. For the same compound, the Potency entry in assay [2], in assay [3] and in [6] was “inactive” each time.
Take `CCOC(=O)c1ccccc1C(=O)OCC`: the Potency entry in [2], in [3] and in assay [6] was “inactive” each time. The outcome in assay [4] and in [5] was inactive.
For the compound `O=[N+]([O-])c1ccc(Oc2ccc(Cl)cc2Cl)cc1`, the result in assay [1] and in assay [5] was inactive. The Potency entry is “inactive and 61.1 µM (active)” in assay [2]; “inactive and 61.1 µM (active)” in assay [3]; 61.1 µM (active) in [6].
For `O=NN1CCCC1`, the Potency entry in assay [2], in assay [3] and in assay [6] was “inactive” in each case. In addition, the compound was classed as inactive in [4] and in [5].
For the compound `[O-][Cl+2]([O-])O`, the outcome in assay [1], in [4] and in assay [5] was inactive.
For the compound `CCCN(CCC)c1c([N+](=O)[O-])cc(C(F)(F)F)cc1[N+](=O)[O-]`, the Potency result in assay [2], in [3], in assay [6] and in assay [7] was “inactive” throughout. In addition, the outcome in assay [4], in assay [8], in [9], in [5] and in [10] was inactive.
For the compound `C1CN2CCN1CC2`, the compound was classed as inactive in [1] and in [5]. The Potency result in assay [2], in assay [3] and in assay [6] was “inactive” each time.
With `COC(=O)c1ccccc1N`, the call in assay [1] and in [5] was inactive. Besides, the Potency entry in assay [2], in [3] and in assay [6] was “inactive” in each case.
With `CN=C=S`, the result in assay [1] and in assay [5] was inactive. For the same compound, the Potency entry in [2], in [3] and in assay [6] was “inactive” in each case.
As to `O=c1[nH]c2ccccc2c(=O)o1`, the compound was classed as inactive in assay [1] and in assay [5]. For the same compound, the Potency entry in [2], in assay [3] and in assay [6] was “inactive” in each case.
In the case of `[N-]=[N+]=[N-]`, the call in assay [1], in [8], in [9], in assay [5] and in assay [10] was inactive. Also, the Potency result in [2], in assay [3], in [6] and in [7] was “inactive” in each case.
Regarding `ClCc1cccnc1`, the result in assay [1], in assay [4] and in assay [5] was inactive. The Potency result in assay [2], in assay [3] and in assay [6] was “inactive” in each case.
For the compound `CCC(C)(CC)c1cc(NC(=O)c2c(OC)cccc2OC)on1`, the compound was called inactive in [1] and in assay [5]. In addition, the Potency was 52.4 µM (active) in assay [2], 66 µM (active) in assay [3] and 46.7 µM (active) in assay [6].
Consider `OC(O)C(Cl)(Cl)Cl`, for which the compound was called inactive in assay [1], in assay [4] and in assay [5]. Also, the Potency entry in [2], in [3] and in assay [6] was “inactive” in each case.
Regarding `CC1C=[C-]C=C1.[C-]#[O+].[C-]#[O+].[C-]#[O+].[Mn]`, the result in [1] and in assay [5] was inactive. Moreover, the Potency entry in assay [2], in assay [3] and in assay [6] was “inactive” throughout.
Regarding `C=CC(N)=O`, the compound was called inactive in [1], in assay [4] and in [5].
Turning to `CC1OC(C)OC(C)O1` (stereo not given), the outcome in assay [1] and in [5] was inactive. The Potency entry in [2], in assay [3] and in [6] was “inactive” each time.
Consider `CCNc1nc(NC(C)(C)C)nc(SC)n1`, for which the compound was called inactive in assay [1], in [4] and in assay [5]. Besides, the results for the Potency in assay [3] and in [6] were 60.3 µM (active) and 54.5 µM (active), respectively.
